The source made the active and inactive calls. The calls were made as follows: active = hit-call score of the fitted dose curve at least 0.9, where 1 is the maximum; inactive = score below 0.9.
Read-out: CYP3A5 (gene 1577)
Assay: LTEA_HepaRG_CYP3A5: Life Technologies and Expression Analysis (LTEA) Assay for CYP3A5 using HepaRG (AID 2283493)
Conditions: mRNA level, 48 h; actives raise or lower the signal
Experimental: LTEA_HepaRG is a cell based, multiplexed-readout assay that uses HepaRG, a human liver cell line, with measurements taken at 48 hours after chemical dosing on a 96-well plate.LTEA_HepaRG_CYP3A5 is one of 102 assay component(s) measured in the LTEA HepaRG cell culture assay. It is a marker of NR mediated metabolism.Data from the assay component LTEA_HepaRG_CYP3A5 was analyzed into 1 endpoint. This assay endpoint, LTEA_HepaRG_CYP3A5, was analyzed with bidirectional fitting relative to DMSO as the negative control and baseline of activity. Using a type of inducible reporter, measures of mRNA induction for gain or loss-of-signal activity can be used to understand regulation of transcription factor activity. To generalize the intended target to other relatable targets, this assay endpoint is annotated to the cyp intended target family, where the subfamily is xenobiotic metabolism.
A total of 1060 chemcials from the ToxCast library were tested in eight-point concentration-response experiments. Cell culture and cytotoxicity assays were conducted at Thermo Fisher Scientific's Custom Services facility (Madison, WI). A single lot of human HepaRG cells (Thermo Fisher Scientific, Frederick, MD) was used for the cell culture experiments. 96-well format collagen type I coated plates of human HepaRG cells were prepared using established methods. Briefly, cryopreserved HepaRG cells were thawed, plated at a density of approximately 100,000 cells/well in HepaRG Thaw, Plate, and General Purpose media (HPRG770, Thermo Fisher Scientific), and incubated for 48 hours. 0.5% DMSO was selected as vehicle control to balance the requisite need of DMSO in HepaRG cultures to maintain differentiation (for example, baseline metabolism, proportions of hepatocytes vs. cholangiocytes), while enabling further hepatic receptor pathway activation (for example, PXR and CAR) in response to chemical exposure. 48 hours after plating, the culture medium was replaced with HepaRG Serum-Free Incudtion Media. Cells were exposed to each test chemical in duplicate and maintained in CO2 incubators for another 48 hours. Chemical plates were thawed to room temperature and 200x concentrations of treatment groups were prepared. 8-point conentration-reponse curves were made with the highest exposure at 100 uM, followed by half-log dilutions, all in 0.5% DMSO. Each test plate contained variouse controls, induction positive controls (1mM phenobarbital), cytotoxicity positive controls ([…] aflatoxin B1), vehicle controls (0.5% DMSO), and total lysis controls (0.5% DMSO). Cell morphology images were taken using an Essen IncuCyte FLR automated microscope, with six 96-well plates imaged in about 24 minutes. Images were captured and exported and JPEG files. Spent culture media was transfered to black-well plates for the LDH assay, and remaining media was sorted at -80 C for later use. Cells were treated with RLT buffer and frozen until shipped for gene expression analysis. Total RNA was isolated from the cell suspension in 75 uL of Buffer RLT (Qiagen, Germantown, MD 20874) by Quintiles/Expression Analysis (Durham, NC) using a custom isolation procedure. Total RNA from each plate well was transferred to a preamplification plate. Fluidigm's 96.96 Dynamic ArrayTM (Fluidigm, Amsterdam, the Netherlands) technology was used for gene expression analyses by quantitative reverse transcription polymerase chain reaction (qRT-PCR, performed by Quintiles/Expression Analysis, Durham, NC)89. Standard TaqManTM Assays (Applied Biosystems/ThermoFisher Scientific, Foster City, CA) were used to assess the expression of 93 genes selected based on their selectivity and sensitivity to important hepatic receptors known to be modulated by environmental chemicals; importance in human hepatocyte functionality; and hepatotoxicity. […]

SMILES	outcome	AC50
O=c1c(-c2ccc(O)cc2)coc2cc(O)ccc12	inactive	–
COCC(C)O (stereo not given)	inactive	–
CC(O)CO (stereo not given)	inactive	–
CCCCCCCCC(=O)O	inactive	–
N#C[C@@H]1CC(F)(F)CN1C(=O)CNC1CC2CCC(C1)N2c1ncccn1 (stereo not given in full)	inactive	–
C=C(C)C(=O)OCCC(F)(F)C(F)(F)C(F)(F)C(F)(F)C(F)(F)C(F)(F)F	inactive	–
CCCCC(CC)COC(=O)CCCCC(=O)OCc1ccccc1 (stereo not given)	inactive	–
CC(C)CCCCCCOC(=O)CCCCC(=O)OCCCCCCC(C)C	inactive	–
CCCCC(CC)COC(=O)CCCCC(=O)OCC(CC)CCCC (stereo not given)	inactive	–
CCCCCCCCCCCCCCCS(=O)(=O)Oc1ccccc1	inactive	–
CCCCCCCCCCCCc1ccccc1S(=O)(=O)O	inactive	–
O=C(OCCOCCOC(=O)c1ccccc1)c1ccccc1	inactive	–
OCCC(F)(F)C(F)(F)C(F)(F)C(F)(F)C(F)(F)C(F)(F)C(F)(F)C(F)(F)F	inactive	–
CC(C)(C)CC(C)(C)c1ccc(O)c(-n2nc3ccccc3n2)c1	inactive	–
ClC1=C(Cl)C(Cl)(Cl)C(Cl)=C1Cl	inactive	–
CCCCCCCC(=O)O	inactive	–
CCCCCCC(=O)O	inactive	–
CCC(=C(c1ccc(O)cc1)c1ccc(OCCN(C)C)cc1)c1ccccc1	–	92.9 µM (active)
CC[C@H](C)[C@@H](C(=O)O)n1sc2ccccc2c1=O	inactive	–
CN(C)C=O	inactive	–

SMILES	outcome	AC50
CN1CCN(c2ccccc2/C=C2\SCCN(c3ccc(Cl)c(Cl)c3)C2=O)CC1	inactive	–
CC#C[C@]1(O)CC[C@H]2[C@@H]3CCC4=CC(=O)CCC4=C3[C@@H](c3ccc(N(C)C)cc3)C[C@@]21C	inactive	–
Cc1cc(CCN2CCN(c3nsc4ccccc34)CC2)cc2c1NC(=O)CC2(C)C	inactive	–
Cc1cc(C)c(O)c(C)c1	inactive	–
CC(C)(C)c1cccc(C(C)(C)C)c1O	inactive	–
CCc1nn(C2CCCCC2)c2cc(C3(C#N)CCC(C(=O)O)CC3)ccc12 (stereo not given)	inactive	–
Nc1cccc2c(N)cccc12	inactive	–
CC1=C(/C=C/C(C)=C/C=C/C(C)=C/C(=O)O)C(C)(C)CCC1	inactive	–
CC(=O)NC1(c2cccc(F)c2)CCN(CC[C@@]2(c3ccc(Cl)c(Cl)c3)CN(c3ccccc3)C(=O)CO2)CC1	–	75 µM (active)
COCC(C)OCC(C)O (stereo not given)	inactive	–
CCC(C)(C)C1CCC(O)CC1 (stereo not given)	inactive	–
Oc1cc2ccccc2c2ccccc12	inactive	–
CN1CCC[C@H]1c1cccnc1	inactive	–
c1ccc2c(c1)Cc1ccccc1-2	inactive	–
Cc1oc(-c2ccccc2)nc1CCOc1ccc(C[C@H](Nc2ccccc2C(=O)c2ccccc2)C(=O)O)cc1	–	30.5 µM (active)
CCc1ccc(CCOc2ccc(CC3SC(=O)NC3=O)cc2)nc1 (stereo not given)	inactive	–
OCCC(F)(F)C(F)(F)C(F)(F)C(F)(F)C(F)(F)C(F)(F)F	inactive	–
CCCCCCCCCCCCN1CCCC1=O	inactive	–
NC(=O)N(O)[C@@H]1C=C[C@H](Oc2cccc(Oc3ccc(F)cc3)c2)C1	inactive	–
OC1CCC(C2CCCCC2)CC1 (stereo not given)	inactive	–
